# Results filed as inconclusive are left out. Activity calls are given as the source filed them. Calls follow the shape of the dose curve; as a rule, active = well fitted inhibition curve with a large enough effect; inconclusive = small, poorly fitted or top-dose-only effect; inactive = flat fitted curve, though single readings scatter.
# Assays:
# Assay in all cases: qHTS profiling for inhibitors of Plasmodium falciparum proliferation (AID 504749); also: nearly all actives have a fitted effect of over 60% in size
# Details in all cases: P. falciparum in erythrocytes, SYBR Green DNA, 72 h; series mostly up to 28.7 µM
# [1] = test system: CP335
# How it was run: (§1)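 Each compound contacts P. falciparum-infected red blood cells for 72 h at 37 C; lysis buffer (Tris, EDTA, saponin, Triton X, SYBR Green I) is added and fluorescence measured next morning; values normalized to controls.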
# [2] = test system: DIV14
# How it was run: as §1
# [3] = test system: DIV17
# How it was run: as §1
# [4] = test system: CP325
# How it was run: as §1
# [5] = test system: CP329
# How it was run: as §1
# [6] = test system: DFO2036
# How it was run: as §1
# [7] = test system: DIV30
# How it was run: as §1
# [8] = test system: Dd2
# How it was run: as §1
# [9] = test system: ECU
# How it was run: as §1
# [10] = test system: FAB9
# How it was run: as §1
# Potency is read from the fitted curve at half-maximal effect.
SMILES,Potency [1],Potency [2],Potency [3],Potency [4],Potency [5],Potency [6],Potency [7],Potency [8],Potency [9],Potency [10]
CN1CCCN(C(c2ccccc2)c2ccc(Cl)cc2)CC1 (configuration not stated),12 µM (active),1.69 µM (active),1.51 µM (active),,,,,,,
CCCCCCCCCCCCCCCC[n+]1ccccc1,6.75 µM (active),6.75 µM (active),6.75 µM (active),5.36 µM (active),7.57 µM (active),5.62 µM (active),13.5 µM (active),10 µM (active),7.08 µM (active),
O=S(=O)(O)c1ccc2nc(-c3ccccc3)[nH]c2c1,inactive,,inactive,inactive,inactive,inactive,inactive,inactive,inactive,inactive
CCCCCCCCCCCCCCCC[N+](C)(C)Cc1ccccc1,12 µM (active),8.49 µM (active),8.49 µM (active),9.53 µM (active),10.7 µM (active),2.82 µM (active),15.1 µM (active),,3.16 µM (active),10 µM (active)
CN1CCC(Nc2ncc3ncnc(Nc4ccc(F)c(Cl)c4)c3n2)CC1,9.53 µM (active),10.7 µM (active),8.49 µM (active),,,,,7.94 µM (active),12.6 µM (active),
CC(NCCC(c1ccccc1)c1ccccc1)c1ccccc1 (configuration not stated),4.78 µM (active),5.36 µM (active),6.01 µM (active),15.1 µM (active),,,8.49 µM (active),8.91 µM (active),7.94 µM (active),
Nc1ncnc2nc[nH]c12,inactive,inactive,inactive,inactive,inactive,inactive,inactive,inactive,inactive,inactive
Nc1c2ccccc2nc2ccccc12,,8.49 µM (active),7.57 µM (active),,,5.01 µM (active),15.1 µM (active),12.6 µM (active),10 µM (active),
O=[N+]([O-])c1ccc(O)c2ncccc12,,,,,,,,12.6 µM (active),,
CCCCCCCCCCCCCC[N+](C)(C)C,4.26 µM (active),6.75 µM (active),7.57 µM (active),6.01 µM (active),5.36 µM (active),4.47 µM (active),6.75 µM (active),6.31 µM (active),4.47 µM (active),11.2 µM (active)
O=C(Nc1ccc(Cl)cc1)Nc1ccc(Cl)c(Cl)c1,3.38 µM (active),1.35 µM (active),0.953 µM (active),4.26 µM (active),8.49 µM (active),2.82 µM (active),1.69 µM (active),,3.55 µM (active),5.01 µM (active)
Nc1ccc2cc3ccc(N)cc3nc2c1,6.01 µM (active),6.01 µM (active),12 µM (active),,,,,,,8.91 µM (active)

# Source: PubChem BioAssay (NCATS)
